The panel holds about 83,000 compounds, 20% with a hit somewhere; the sample as a whole holds those more often.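 A percent growth of 40 corresponds to 60% growth inhibition; 0 means no net growth; -100 means all cells died. Active threshold: below 10.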 The source made the active and inactive calls.
The molecules below were run on MDA-MB-435 melanoma (assay: NCI-60 one-dose screen, 48 h (100 = growth as untreated, 0 = no growth, -100 = all killed)). Settings: 10 µM unless noted.

Row | Structure (SMILES) | growth
1 | C/C(Cc1ccc(Cl)cc1)=C(/c1ccc(Cl)cc1)c1ccc(OCCN(C)C)cc1 | 44.6% (inactive)
2 | Cc1ccc(NC(=O)C(Cl)Cl)cc1 | 107% (inactive)
3 | Cc1cnc(Nc2ccc(N3CCN(C)CC3)cc2)nc1Nc1ccc(Cl)c(NS(=O)(=O)C(C)(C)C)c1 | 31.6% (inactive)
4 | CCn1c(Sc2nnc(NC(=O)CSC(=S)N3CCCCC3)s2)nc2c1c(=O)n(C)c(=O)n2C | 6.74% (active)
5 | CNC(=O)c1cc(Oc2ccc3nc(Nc4cc(Cl)cc(Cl)c4)ccc3c2)ccn1 | 12.8% (inactive)
6 | C[C@@H]1CC[C@@H]2[C@@H]1[C@H](OC(=O)/C=C/c1ccccc1)[C@]1(C3CCCCC3)C[C@@H](NC(=O)CO)[C@@]2(C)O1 | 94.3% (inactive)
7 | O=C1CCC(N2C(=O)c3cccc(NCCCC4CCN(CCNC(=O)c5cc6c(o5)C(=O)c5ccccc5C6=O)CC4)c3C2=O)C(=O)N1 (stereo not given) | -97.1% (active)
8 | CC(=[N-])N1CCC[C@@H](Nc2c3ccccc3nc3ccccc23)C1.[Cl][Pt].[NH-]CCC[NH-] | 81.9% (inactive)
9 | Cc1ccc2c(n1)C(=O)C(Oc1ccc(F)cc1)=CC2=O | 101% (inactive)
10 | O=S(=O)(NCCNc1cc(-c2c(-c3cccc(O)c3)nc3sccn23)ccn1)c1ccc(Cl)cc1 | 24.8% (inactive)
11 | CN(C)CCOC(=O)Nc1ccc(Cl)cc1 | 112% (inactive)
12 | CCCCCCCCN(CCCCCCCC)C(=N)c1ccnc2ccccc12 | -82.3% (active)
13 | COc1cc(-c2ncn(/C=C\c3nnco3)n2)cc(C(F)(F)F)c1 | 2.34% (active)

What follows are molecules tested on SW-620 colon in the same assay as above. Settings: 10 µM unless noted.

Row | Structure (SMILES) | growth
14 | O=C(CC12CC3CC(CC(C3)C1)C2)NCCOCCOCCNC(=O)c1cc2c(o1)C(=O)c1ccccc1C2=O | -28.4% (active)
15 | CCN(CC)CCCNC(=O)c1ccc(N)cc1 | 97.8% (inactive)
16 | CCCCCCCCc1cc[n+](CC(=O)c2ccc(Br)cc2)cc1 | -33.7% (active)
17 | CC/C=C/[C@@H]1C=C[C@@H]2CCC[C@H]2[C@@H]1CC[C@H](O)[C@H](C)N | -67.2% (active)
18 | N#Cc1c(NC(=O)c2ccc(Br)cc2)sc2c1CCCC2 | 19.2% (inactive)
19 | O=[N+]([O-])c1ccc2[nH]cc(-c3c4ccsc4cc4[nH]c5ccc([N+](=O)[O-])cc5c34)c2c1 | 25% (inactive)
20 | Cc1nc(Nc2ccc(N)cc2)c2ccccc2n1 | 99% (inactive)
21 | CCCCN(Cc1ccc(C(=O)NO)cc1)C(=O)Nc1ccc(OCCCCCCCCCn2cc(CCCCC(=O)N[C@H](C(=O)N3C[C@H](O)C[C@H]3C(=O)NCc3ccc(-c4scnc4C)cc3)C(C)(C)C)nn2)cc1 | 30.7% (inactive)
22 | COc1ccc(OC)c(/C=C2\COc3ccc(O)cc3C2=O)c1 | 14.3% (inactive)
23 | CCOC(=O)C1=C(C)NC(SCc2nnc(-c3ccc(Cl)cc3)o2)=NC1c1ccc(Cl)cc1Cl (stereo not given) | 66.2% (inactive)
24 | O[C@H]1CO[C@H]2[C@@H]1OC[C@@H]2Oc1ccc(Nc2ccnc(Nc3ccc(O[C@H]4CO[C@H]5[C@@H]4OC[C@@H]5O)c(Cl)c3)n2)cc1Cl | 19.5% (inactive)
25 | COc1ccc(-n2nnc(C(=O)NCCc3c[nH]c4ccc(F)cc34)c2C)cc1 | 101% (inactive)
26 | CC(=O)Nc1ccc2c(c1)Cc1c(F)cccc1-2 | 102% (inactive)
27 | O=C1c2cccc3c(-c4ccc(-c5nc6c7ccccc7c7ccccc7c6[nH]5)cc4)ccc(c23)C(=O)N1CCN1CCNCC1 | 25.2% (inactive)
28 | C=C(C=O)C1CCC2(C(=O)O)CCC3(C)C(CCC4C5(C)CCC(O)C(C)(C)C5CCC43C)C12 (stereo not given) | -14.5% (active)
29 | NC(=O)CC1(O)C=C(Br)C(=O)C(Br)=C1 | -36.1% (active)
30 | Cc1ccc(-n2nnc(C3=NCCc4c3[nH]c3ccc(Cl)cc43)c2C)cc1 | 64.8% (inactive)
31 | CCN(CC)CC(O)CNc1c2ccc(Cl)cc2nc2ccc(OC)cc12 (stereo not given) | -37% (active)
32 | C=C1C(=O)O[C@H]2[C@H]1CC/C(C(=O)NCCCCCCCCNC(=O)/C1=C/CC[C@@]3(C)O[C@H]3[C@H]3OC(=O)C(=C)[C@@H]3CC1)=C\CC[C@@]1(C)O[C@@H]21 | 14.2% (inactive)
33 | NS(=O)(=O)c1cn(-c2ncnc3nc[nH]c23)ccc1=O | 95.1% (inactive)
34 | O[C@H]1CO[C@H]2[C@@H]1OC[C@@H]2Oc1ccc(Nc2nc(Nc3ccc(F)c(Cl)c3)ncc2F)cc1Cl | 98.2% (inactive)
35 | N#Cc1c(NC(=O)c2cccc(C(F)(F)F)c2)sc2c1CCC(=O)C2 | -66.2% (active)

— PubChem BioAssay (NCI)
